The full data set covers some 8,800 targets. This sample favours those with a hit. About 0.5% of all pairs of compound and target were hits.
Legend:
Test in all cases: log2 fold change, soluble protein after heating vs DMSO (PISA); higher = thermal stabilisation; K562 lysate, 10 uM; active = over 0.2 and 3.5 SD of the protein, either way, in both replicates (recomputed)
[1] = compound: CCCS(=O)(=O)Nc1ccc(F)c(C(=O)c2c[nH]c3ncc(-c4ccc(Cl)cc4)cc23)c1F [vemurafenib]
Outline: (§1)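 Values give the log-two fold change in thermal stability against solvent controls, from duplicates. Crude K562 extract at 1 mg/mL protein, made by dounce homogenisation in PBS pH 7.4 with 1 mM MgCl2, was treated with 10 μM compound for 30 min. After 3 min heating across 48°C-58°C, aliquots were pooled, adjusted to 0.5% NP-40 at 4°C and centrifuged at 21,000xg for 90 min. The supernatant was measured by TMTpro 16plex LC-MS/MS with channel sums equalised.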

[2] = compound: CCCS(=O)(=O)Nc1ccc(F)c(C(=O)c2c[nH]c3ncc(Cl)cc23)c1F
Outline: as §1

[3] = compound: CCN(CCCOc1ccc2c(Nc3cc(CC(=O)Nc4cccc(F)c4)[nH]n3)ncnc2c1)CCOP(=O)(O)O [barasertib]
Outline: as §1

[4] = compound: CC[C@@H]1C(=O)N(C)c2cnc(Nc3ccc(C(=O)NC4CCN(C)CC4)cc3OC)nc2N1C1CCCC1
Outline: as §1

[5] = compound: CC[C@@H]1C(=O)N(C)c2cnc(Nc3ccc(C(=O)N[C@H]4CC[C@H](N5CCN(CC6CC6)CC5)CC4)cc3OC)nc2N1C(C)C [volasertib]
Outline: as §1

[6] = compound: CCn1c(C(=O)N(C2CC2)C2CC2)cc2c3c(ncn3C)c(Nc3cc(C)n(C)n3)nc21
Outline: as §1

[7] = compound: CCn1cc(-c2ccnc3[nH]c(-c4cccc(CN(C)C)c4)cc23)c(-c2ccc(NC(=O)N(C)C)cc2)n1
Outline: as §1

[8] = compound: CN1CCC(CNc2ccc3ncc(-c4cccc(OC(F)(F)F)c4)n3n2)CC1
Outline: as §1

[9] = compound: CN1CCN(CCOc2cc(OC3CCOCC3)c3c(Nc4c(Cl)ccc5c4OCO5)ncnc3c2)CC1 [saracatinib]
Outline: as §1

[10] = compound: CN1CCN(c2nc(C3=C(c4c[nH]c5ccccc45)C(=O)NC3=O)c3ccccc3n2)CC1 [sotrastaurin]
Outline: as §1

[11] = compound: CN1CC[C@H](c2c(O)cc(O)c3c(=O)cc(-c4ccccc4Cl)oc23)[C@H](O)C1 [alvocidib]
Outline: as §1

[12] = compound: CN1CCc2c(c3ccccc3n2Cc2ccc(C(=O)NO)cc2)C1 [Tubastatin A]
Outline: as §1

[13] = compound: CNC(=O)C1=CC=CC=C1NC2=NC(=NC=C2Cl)NC3=C(C=C(C=C3)N4CCOCC4)OC
Outline: as §1

[14] = compound: CNC(=O)c1ccc(Nc2ncc(C(F)(F)F)c(NCc3nccnc3N(C)S(C)(=O)=O)n2)cc1 [defactinib]
Outline: as §1

[15] = compound: CNc1nc(-c2ccc3c(N)n[nH]c3c2)cc(N2C[C@@H](C(=O)NC3CCCCC3)CC[C@H]2C)n1
Outline: as §1

[16] = compound: COC(=O)N[C@@H](C)CNc1nccc(-c2cn(C(C)C)nc2-c2cc(Cl)cc(NS(C)(=O)=O)c2F)n1 [encorafenib]
Outline: as §1

[17] = compound: COC(=O)[C@H](CCSC)NC(=O)C1=C(C=C(C=C1)NC[C@H](CS)N)C2=CC=CC=C2
Outline: as §1

[18] = compound: COc1cc(Nc2ncc3c(n2)-c2ccc(Cl)cc2C(c2c(F)cccc2OC)=NC3)ccc1C(=O)O [alisertib]
Outline: as §1

[19] = compound: COc1cc2nc(-c3cc(F)ccc3O)nc(N[C@@H]3CNC[C@H]3C(C)(C)O)c2cc1OC
Outline: as §1

[20] = compound: COc1cc2ncnc(Nc3ccc(F)c(Cl)c3)c2cc1OCCCN1CCOCC1 [gefitinib]
Outline: as §1

Measured: log2 fold change

LIG3 (UniProt P49916)
UniProt P49916, sequence (P49916 whole entry, looked up): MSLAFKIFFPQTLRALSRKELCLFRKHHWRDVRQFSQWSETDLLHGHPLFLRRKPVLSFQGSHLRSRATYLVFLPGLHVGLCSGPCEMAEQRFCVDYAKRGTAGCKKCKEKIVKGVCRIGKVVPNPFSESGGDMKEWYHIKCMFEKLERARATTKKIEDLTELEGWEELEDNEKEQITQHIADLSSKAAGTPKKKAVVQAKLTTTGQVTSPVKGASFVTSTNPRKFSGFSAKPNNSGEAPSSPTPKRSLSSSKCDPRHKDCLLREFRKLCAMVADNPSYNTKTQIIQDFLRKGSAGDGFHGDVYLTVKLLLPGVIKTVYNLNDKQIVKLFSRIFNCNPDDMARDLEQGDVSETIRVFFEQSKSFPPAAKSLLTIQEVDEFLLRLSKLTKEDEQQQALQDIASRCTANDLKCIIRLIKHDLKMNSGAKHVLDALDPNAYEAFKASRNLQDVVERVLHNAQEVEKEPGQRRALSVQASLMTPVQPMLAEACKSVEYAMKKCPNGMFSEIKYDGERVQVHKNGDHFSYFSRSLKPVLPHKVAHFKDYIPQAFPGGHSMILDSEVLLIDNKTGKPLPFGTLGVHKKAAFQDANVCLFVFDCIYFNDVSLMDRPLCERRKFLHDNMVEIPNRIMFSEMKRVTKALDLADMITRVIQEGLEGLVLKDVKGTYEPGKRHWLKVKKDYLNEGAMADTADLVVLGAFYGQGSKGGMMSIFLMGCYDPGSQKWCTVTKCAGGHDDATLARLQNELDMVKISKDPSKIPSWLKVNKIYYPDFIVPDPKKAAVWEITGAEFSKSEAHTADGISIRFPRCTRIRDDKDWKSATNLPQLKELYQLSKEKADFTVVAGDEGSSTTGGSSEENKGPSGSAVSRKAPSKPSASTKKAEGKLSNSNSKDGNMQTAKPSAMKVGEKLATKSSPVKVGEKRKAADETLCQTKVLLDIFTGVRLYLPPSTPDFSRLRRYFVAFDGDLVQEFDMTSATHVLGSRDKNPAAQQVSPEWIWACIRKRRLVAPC
inactive: [1] -0.029 | [2] -0.003 | [3] 0.019 | [4] -0.127 | [5] -0.028 | [6] 0.031 | [7] -0.033 | [8] -0.011 | [9] 0.018 | [10] 0.009 | [11] -0.017 | [12] -0.142 | [13] 0.007 | [14] 0.006 | [15] -0.002 | [16] 0.023 | [17] 0.121 | [18] -0.009 | [19] -0.008 | [20] -0.015

LTN1 isoform 3 (UniProt O94822)
inactive: [1] 0.005 | [2] 0.022 | [3] 0.034 | [4] -0.06 | [5] -0.041 | [6] -0.004 | [7] 0.035 | [8] -0.106 | [9] 0.04 | [10] 0.03 | [11] 0.016 | [12] -0.259 | [13] -0.014 | [14] -0.009 | [15] -0.063 | [16] 0.034 | [17] -0.072 | [18] 0.017 | [19] 0.035 | [20] -0.021

MON2 isoform 5 (UniProt Q7Z3U7)
inactive: [1] -0.015 | [2] 0.025 | [3] 0.008 | [4] -0.029 | [5] -0.04 | [6] 0.019 | [7] -0.07 | [8] 0.062 | [9] -0.006 | [10] -0.003 | [11] 0.003 | [12] -0.149 | [13] 0.018 | [14] 0.023 | [15] -0.014 | [16] 0.034 | [17] -0.035 | [18] -0.004 | [19] 0 | [20] 0.005

MAPK1 (UniProt P28482)
UniProt P28482, sequence (P28482 whole entry, looked up): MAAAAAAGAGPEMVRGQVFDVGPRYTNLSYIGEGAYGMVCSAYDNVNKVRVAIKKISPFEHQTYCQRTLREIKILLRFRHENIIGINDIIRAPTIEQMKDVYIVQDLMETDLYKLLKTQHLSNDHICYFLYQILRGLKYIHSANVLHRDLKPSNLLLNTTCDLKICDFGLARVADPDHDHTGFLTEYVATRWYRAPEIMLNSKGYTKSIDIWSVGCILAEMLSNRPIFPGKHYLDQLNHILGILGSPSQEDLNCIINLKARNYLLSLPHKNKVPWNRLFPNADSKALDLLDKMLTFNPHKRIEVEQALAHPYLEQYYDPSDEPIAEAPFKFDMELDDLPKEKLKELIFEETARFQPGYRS
inactive: [1] -0.022 | [2] -0.072 | [3] -0.015 | [4] -0.013 | [5] -0.009 | [6] 0.004 | [7] 0.004 | [8] -0.023 | [9] 0.002 | [10] -0.007 | [11] 0.051 | [12] 0.061 | [14] 0.091 | [15] -0.007 | [16] -0.062 | [17] 0.031 | [18] -0.038 | [19] 0.043 | [20] 0.014
active: [13] 0.242

LSG1 (UniProt Q9H089)
active: [17] 0.303
inactive: [1] -0.056 | [2] 0.046 | [3] 0.037 | [4] -0.084 | [5] -0.065 | [6] -0.01 | [7] -0.124 | [8] 0.064 | [9] 0.043 | [10] 0.024 | [11] -0.079 | [12] -0.016 | [13] -0.046 | [14] 0.003 | [15] -0.077 | [16] 0.046 | [18] -0.017 | [19] -0.028 | [20] -0.059

KIF14 (UniProt Q15058)
inactive: [1] 0.027 | [2] 0.021 | [3] 0.143 | [4] 0.052 | [5] -0.071 | [6] -0.005 | [7] -0.046 | [8] 0.05 | [9] 0.016 | [10] 0.01 | [11] -0.031 | [12] -0.217 | [13] 0.032 | [14] 0.043 | [15] 0.011 | [16] 0.038 | [17] 0.045 | [18] -0.028 | [19] 0.013 | [20] 0.001

LAS1L (UniProt Q9Y4W2)
inactive: [1] -0.027 | [2] 0.007 | [3] -0.003 | [4] -0.051 | [5] -0.069 | [6] 0.009 | [7] -0.055 | [8] 0.099 | [9] -0.031 | [10] 0.049 | [11] -0.015 | [12] -0.127 | [13] -0.024 | [14] -0.02 | [15] 0.016 | [16] -0.04 | [17] 0.06 | [18] -0.011 | [19] 0.01 | [20] -0.013

MGST3 (UniProt O14880)
UniProt O14880, sequence (O14880 whole entry, looked up): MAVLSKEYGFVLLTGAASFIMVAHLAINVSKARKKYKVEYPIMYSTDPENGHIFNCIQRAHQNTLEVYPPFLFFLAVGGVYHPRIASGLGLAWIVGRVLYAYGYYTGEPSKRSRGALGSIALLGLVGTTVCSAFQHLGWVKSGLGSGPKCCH
active: [7] 0.286
inactive: [1] 0.012 | [2] 0.01 | [3] -0.056 | [4] 0.078 | [5] 0.076 | [6] 0.006 | [8] -0.082 | [9] -0.017 | [10] -0.015 | [11] 0.071 | [12] 0.043 | [13] 0.054 | [14] 0 | [15] 0.029 | [16] -0.04 | [17] 0.052 | [18] 0.026 | [19] -0.005 | [20] -0.038

MAPK14 (UniProt Q16539)
UniProt Q16539, sequence (Q16539 whole entry, looked up): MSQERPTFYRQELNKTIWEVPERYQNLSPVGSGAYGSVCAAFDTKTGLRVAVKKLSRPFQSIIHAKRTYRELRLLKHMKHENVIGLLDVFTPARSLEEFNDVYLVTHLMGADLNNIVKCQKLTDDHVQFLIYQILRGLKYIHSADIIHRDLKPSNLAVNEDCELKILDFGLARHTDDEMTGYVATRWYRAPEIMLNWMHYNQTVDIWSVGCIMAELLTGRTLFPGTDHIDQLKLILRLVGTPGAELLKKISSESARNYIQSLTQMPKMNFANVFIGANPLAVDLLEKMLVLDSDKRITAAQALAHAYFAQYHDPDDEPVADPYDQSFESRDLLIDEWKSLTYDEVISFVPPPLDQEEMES
inactive: [1] 0.175 | [2] 0.081 | [3] 0.021 | [4] -0.192 | [5] -0.056 | [6] -0.052 | [7] -0.035 | [8] 0.093 | [9] 0.226 | [10] -0.058 | [11] 0.007 | [12] -0.203 | [13] 0.38 | [14] -0.053 | [15] -0.043 | [16] 0.488 | [17] 0.314 | [18] -0.144 | [19] 0.011 | [20] 0.295

LLGL1 (UniProt Q15334)
UniProt Q15334, sequence (Q15334 whole entry, looked up): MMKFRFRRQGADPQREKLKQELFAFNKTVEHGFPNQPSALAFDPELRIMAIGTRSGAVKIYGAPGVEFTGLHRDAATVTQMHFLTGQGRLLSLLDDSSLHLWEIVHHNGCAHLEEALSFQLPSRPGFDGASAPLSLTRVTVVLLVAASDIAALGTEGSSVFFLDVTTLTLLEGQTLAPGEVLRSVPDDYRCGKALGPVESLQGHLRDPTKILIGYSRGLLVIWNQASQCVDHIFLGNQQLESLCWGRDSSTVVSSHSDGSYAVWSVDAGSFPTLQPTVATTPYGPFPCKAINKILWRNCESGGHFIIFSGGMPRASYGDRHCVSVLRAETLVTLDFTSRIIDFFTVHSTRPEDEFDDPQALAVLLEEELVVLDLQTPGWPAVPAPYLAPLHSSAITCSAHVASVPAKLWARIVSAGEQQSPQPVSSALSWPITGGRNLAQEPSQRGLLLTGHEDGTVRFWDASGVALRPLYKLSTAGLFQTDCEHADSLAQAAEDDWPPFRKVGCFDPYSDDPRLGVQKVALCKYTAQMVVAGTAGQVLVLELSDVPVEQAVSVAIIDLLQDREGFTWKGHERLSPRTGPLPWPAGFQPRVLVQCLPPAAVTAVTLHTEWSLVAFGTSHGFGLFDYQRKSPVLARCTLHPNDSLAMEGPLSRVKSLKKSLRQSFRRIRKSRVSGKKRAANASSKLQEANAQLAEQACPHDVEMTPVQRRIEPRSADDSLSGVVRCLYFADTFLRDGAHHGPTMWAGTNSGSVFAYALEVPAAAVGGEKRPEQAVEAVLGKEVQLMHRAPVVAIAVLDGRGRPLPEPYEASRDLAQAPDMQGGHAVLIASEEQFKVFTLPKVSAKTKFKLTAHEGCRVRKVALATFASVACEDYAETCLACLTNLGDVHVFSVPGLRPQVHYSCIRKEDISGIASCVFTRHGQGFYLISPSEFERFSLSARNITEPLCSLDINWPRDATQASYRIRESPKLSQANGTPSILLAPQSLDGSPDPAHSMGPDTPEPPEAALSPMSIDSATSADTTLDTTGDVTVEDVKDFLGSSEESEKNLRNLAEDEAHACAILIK
inactive: [1] 0.06 | [2] -0.052 | [3] -0.014 | [4] -0.057 | [5] 0.02 | [6] -0.038 | [7] 0.033 | [8] -0.008 | [9] -0.097 | [10] 0.168 | [11] 0.026 | [12] -0.105 | [13] 0.032 | [14] -0.013 | [15] -0.034 | [16] 0.052 | [17] 0.108 | [18] -0.032 | [19] 0.121 | [20] -0.065

MBLAC2 (UniProt Q68D91)
UniProt Q68D91, sequence (Q68D91 whole entry, looked up): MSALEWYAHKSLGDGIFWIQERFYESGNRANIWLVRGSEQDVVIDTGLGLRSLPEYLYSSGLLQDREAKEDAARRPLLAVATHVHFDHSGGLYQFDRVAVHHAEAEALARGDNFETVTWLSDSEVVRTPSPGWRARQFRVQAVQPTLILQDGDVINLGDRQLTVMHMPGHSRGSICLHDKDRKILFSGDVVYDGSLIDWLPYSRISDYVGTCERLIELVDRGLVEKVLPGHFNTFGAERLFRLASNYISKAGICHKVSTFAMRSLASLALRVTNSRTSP
inactive: [1] -0.069 | [2] -0.006 | [3] 0.013 | [4] -0.042 | [5] 0.002 | [6] 0.008 | [7] 0.036 | [8] 0.078 | [9] -0.042 | [10] 0.016 | [11] -0.011 | [12] 0.033 | [13] 0.041 | [14] 0.059 | [15] -0.096 | [16] 0.06 | [17] -0.003 | [18] 0.005 | [19] 0.013 | [20] 0.033

MOSPD2 (UniProt Q8NHP6)
UniProt Q8NHP6, sequence (Q8NHP6 whole entry, looked up): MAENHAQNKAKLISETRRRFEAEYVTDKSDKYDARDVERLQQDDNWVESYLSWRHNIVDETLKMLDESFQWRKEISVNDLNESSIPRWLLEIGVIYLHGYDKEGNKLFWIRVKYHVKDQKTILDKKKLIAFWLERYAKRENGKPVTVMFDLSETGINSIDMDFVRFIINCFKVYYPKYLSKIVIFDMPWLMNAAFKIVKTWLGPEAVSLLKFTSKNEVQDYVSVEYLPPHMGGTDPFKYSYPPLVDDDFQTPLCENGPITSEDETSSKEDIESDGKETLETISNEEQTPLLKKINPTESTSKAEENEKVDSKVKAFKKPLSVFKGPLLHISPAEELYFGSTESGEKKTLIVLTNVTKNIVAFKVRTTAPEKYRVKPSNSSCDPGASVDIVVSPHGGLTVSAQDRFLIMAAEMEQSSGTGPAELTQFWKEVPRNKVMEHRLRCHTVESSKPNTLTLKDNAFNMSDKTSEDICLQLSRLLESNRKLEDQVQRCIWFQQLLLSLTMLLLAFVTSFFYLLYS
inactive: [1] 0.003 | [2] 0.008 | [3] -0.007 | [4] 0.158 | [5] -0.014 | [6] 0.039 | [7] -0.054 | [8] 0.004 | [9] 0.043 | [10] 0.076 | [11] -0.028 | [12] -0.034 | [13] -0.03 | [14] 0.11 | [15] -0.015 | [16] 0.053 | [17] -0.026 | [18] 0.125 | [19] -0.027 | [20] -0.039

MAP2K3 isoform 3 (UniProt P46734)
inactive: [1] 0.065 | [2] -0.042 | [3] 0.032 | [4] -0.125 | [5] 0.07 | [6] -0.063 | [7] 0.191 | [8] 0.04 | [9] 0.113 | [10] -0.008 | [11] 0.05 | [12] -0.066 | [13] 0.139 | [14] 0.017 | [15] -0.055 | [16] -0.011 | [17] 0.169 | [18] 0 | [19] -0.171 | [20] -0.087

MIPEP (UniProt Q99797)
UniProt Q99797, sequence (Q99797 whole entry, looked up): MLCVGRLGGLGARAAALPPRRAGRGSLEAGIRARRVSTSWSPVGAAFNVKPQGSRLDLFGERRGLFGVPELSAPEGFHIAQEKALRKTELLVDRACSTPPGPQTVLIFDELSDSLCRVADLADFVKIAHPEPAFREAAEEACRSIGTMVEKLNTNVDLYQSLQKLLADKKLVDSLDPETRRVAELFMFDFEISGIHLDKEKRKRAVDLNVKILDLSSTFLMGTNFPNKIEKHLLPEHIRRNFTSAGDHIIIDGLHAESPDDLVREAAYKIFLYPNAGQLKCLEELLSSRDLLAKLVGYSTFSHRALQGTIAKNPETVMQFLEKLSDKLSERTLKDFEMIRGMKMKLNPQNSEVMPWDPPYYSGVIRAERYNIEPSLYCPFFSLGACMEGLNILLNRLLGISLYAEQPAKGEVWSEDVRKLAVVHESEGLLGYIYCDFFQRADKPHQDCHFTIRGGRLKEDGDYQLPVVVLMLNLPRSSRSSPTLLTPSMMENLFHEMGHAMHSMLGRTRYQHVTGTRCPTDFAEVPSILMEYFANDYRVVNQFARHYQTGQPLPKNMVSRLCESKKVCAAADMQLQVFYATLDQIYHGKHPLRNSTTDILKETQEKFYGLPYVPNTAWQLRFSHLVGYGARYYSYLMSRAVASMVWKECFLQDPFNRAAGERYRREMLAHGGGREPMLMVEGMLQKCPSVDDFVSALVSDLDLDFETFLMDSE
inactive: [1] -0.026 | [2] 0.004 | [3] 0.006 | [4] -0.053 | [5] -0.029 | [6] 0.029 | [7] -0.05 | [8] -0.015 | [9] 0.001 | [10] -0.042 | [11] 0.027 | [12] 0.011 | [13] -0.03 | [14] 0.025 | [15] -0.067 | [16] -0.012 | [17] 0.154 | [18] -0.038 | [19] -0.009 | [20] -0.007

MPP1 (UniProt Q00013)
UniProt Q00013, sequence (Q00013 whole entry, looked up): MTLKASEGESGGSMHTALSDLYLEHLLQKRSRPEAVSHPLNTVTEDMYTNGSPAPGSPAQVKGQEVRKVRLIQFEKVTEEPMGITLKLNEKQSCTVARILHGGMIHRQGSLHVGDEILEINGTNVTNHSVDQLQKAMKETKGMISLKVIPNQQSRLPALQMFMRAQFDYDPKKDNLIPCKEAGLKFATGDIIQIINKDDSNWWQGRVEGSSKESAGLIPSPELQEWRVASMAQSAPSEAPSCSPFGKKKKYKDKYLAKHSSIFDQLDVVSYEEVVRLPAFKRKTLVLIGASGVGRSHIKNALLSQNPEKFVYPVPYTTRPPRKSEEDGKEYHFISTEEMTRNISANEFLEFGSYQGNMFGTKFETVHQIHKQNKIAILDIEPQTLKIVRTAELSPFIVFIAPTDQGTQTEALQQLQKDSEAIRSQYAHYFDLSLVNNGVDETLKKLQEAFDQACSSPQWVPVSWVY
inactive: [1] 0.014 | [2] -0.005 | [3] -0.014 | [4] 0.001 | [5] -0.029 | [6] -0.011 | [7] -0.008 | [8] -0.034 | [9] -0.001 | [10] -0.007 | [11] -0.01 | [12] -0.01 | [13] -0.007 | [14] -0.002 | [15] 0.01 | [16] -0.015 | [17] 0.011 | [18] -0.008 | [19] -0.007 | [20] 0

MRPL15 (UniProt Q9P015)
inactive: [1] 0.004 | [2] 0.025 | [3] -0.04 | [4] 0.024 | [5] -0.018 | [6] -0.062 | [8] 0.174 | [9] -0.07 | [10] 0.023 | [11] -0.122 | [12] 0.022 | [13] -0.014 | [14] -0.011 | [15] 0.088 | [16] 0.053 | [17] -0.013 | [18] 0.006 | [19] -0.014 | [20] -0.027
active: [7] -0.509
